# From article PMC13541613, “GHT-SELEX demonstrates unexpectedly high intrinsic sequence specificity and complex DNA binding of many human transcription factors”
# Biological target: ZNF721 full-length (Homo sapiens, UniProt Q8TF20-2 1-923)
# Test: HT-SELEX; 20 mM HEPES pH 7, 140 mM KCl, 5 mM NaCl, 1 mM K2HPO4, 2 mM MgSO4, 100 uM EGTA, ZnSO4, 0.1% Tween20; room temperature, 1 h; high values mean tight binding
# Settings: protein: ivt; tags: eGFP (N-terminal); dsDNA, one strand shown
# Procedure, shortened: (§1)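 Bead-immobilised tagged transcription factor (full-length or DNA-binding-domain fragment), made in HEK293 lysate or cell-free extract, was incubated with a randomized 40-base DNA library. Binding was for 1 h at room temperature in HEPES/KCl low-stringency buffer with Tween20. After washing and heat elution, bound DNA was PCR-amplified over successive cycles and Illumina-sequenced (~3 million 60 bp reads per sample). Binding signal is a relative k-mer count in selected reads; higher means tighter binding.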
# ZNF721 full-length, sequence (Q8TF20 other isoform, or with tags, fused parts or gaps): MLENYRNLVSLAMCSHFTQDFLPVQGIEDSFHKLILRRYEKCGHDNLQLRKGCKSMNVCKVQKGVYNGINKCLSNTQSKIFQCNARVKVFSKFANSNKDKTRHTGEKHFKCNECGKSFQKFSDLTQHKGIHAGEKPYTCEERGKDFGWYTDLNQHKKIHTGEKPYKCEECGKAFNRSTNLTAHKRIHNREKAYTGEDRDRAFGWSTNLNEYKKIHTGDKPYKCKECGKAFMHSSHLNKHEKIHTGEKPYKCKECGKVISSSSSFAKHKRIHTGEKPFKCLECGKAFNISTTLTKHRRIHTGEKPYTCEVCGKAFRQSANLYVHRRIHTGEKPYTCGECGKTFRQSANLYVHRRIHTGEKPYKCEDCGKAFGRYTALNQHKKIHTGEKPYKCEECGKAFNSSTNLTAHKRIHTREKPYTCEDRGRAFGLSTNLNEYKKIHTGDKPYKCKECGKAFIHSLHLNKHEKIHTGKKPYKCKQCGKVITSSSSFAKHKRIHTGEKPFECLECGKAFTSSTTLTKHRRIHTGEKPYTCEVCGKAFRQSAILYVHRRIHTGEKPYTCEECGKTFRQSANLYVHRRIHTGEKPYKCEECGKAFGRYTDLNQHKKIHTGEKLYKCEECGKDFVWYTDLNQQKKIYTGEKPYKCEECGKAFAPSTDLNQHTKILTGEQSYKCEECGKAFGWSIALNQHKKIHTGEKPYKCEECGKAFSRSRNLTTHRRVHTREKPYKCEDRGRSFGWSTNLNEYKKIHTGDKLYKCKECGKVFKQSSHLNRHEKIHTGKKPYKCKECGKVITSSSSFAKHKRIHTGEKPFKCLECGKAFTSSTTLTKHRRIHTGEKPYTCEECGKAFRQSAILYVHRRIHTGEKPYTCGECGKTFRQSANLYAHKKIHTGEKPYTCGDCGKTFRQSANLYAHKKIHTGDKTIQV
row,Sequence,binding signal
1,CCCACTCCCC,0.155 relative 10-mer count
2,CCCCCGCCCC,0.312 relative 10-mer count
3,CGCCACCCCC,0.212 relative 10-mer count
4,CAGGGTGGGG,0.111 relative 10-mer count
5,CCCCCCGTCC,0.134 relative 10-mer count
6,CTCCCCCCGC,0.114 relative 10-mer count
7,CCACACACCC,0.105 relative 10-mer count
8,CCACCCTCCA,0.123 relative 10-mer count
9,CGCCCCCGCC,0.132 relative 10-mer count
10,GCGTACCCTA,0.111 relative 10-mer count
11,ACCCACCCAC,0.196 relative 10-mer count
12,AAAAAAGAGT,0.101 relative 10-mer count
13,CCCCCCTACC,0.127 relative 10-mer count
14,CCCACCCACC,0.425 relative 10-mer count
15,CACCCCCCTC,0.127 relative 10-mer count
16,CACCACCCCA,0.222 relative 10-mer count
17,CCACCGACCC,0.107 relative 10-mer count
18,ACCCGCCCCA,0.109 relative 10-mer count
19,CCCGTCCCCC,0.187 relative 10-mer count
20,CCTCCTCCCC,0.169 relative 10-mer count

row,Sequence,binding signal
1,AGCGTTTCCA,0.214 relative 10-mer count
2,CTCCCCTCCC,0.135 relative 10-mer count
3,CCCCACCCCC,0.447 relative 10-mer count
4,AAAGCAGTAC,0.156 relative 10-mer count
5,GGGTGGGGGA,0.208 relative 10-mer count
6,CCCGACCCCA,0.112 relative 10-mer count
7,CACCCACACC,0.127 relative 10-mer count
8,CCTACCCACC,0.124 relative 10-mer count
9,CCCTACCACC,0.104 relative 10-mer count
10,CACCACCACC,0.19 relative 10-mer count
11,GCCCACCCCC,0.215 relative 10-mer count
12,CCCACCCGCC,0.216 relative 10-mer count
13,AGAAAAAAAG,0.118 relative 10-mer count
14,CCCACAACCC,0.106 relative 10-mer count
15,CACCACACCC,0.12 relative 10-mer count
16,ACCCCACCCT,0.104 relative 10-mer count
17,CCCCGCCGCC,0.175 relative 10-mer count
18,ACCCACCGCC,0.114 relative 10-mer count
19,CCATCCCCAC,0.116 relative 10-mer count
20,GCACCCCCAC,0.107 relative 10-mer count

# Biological target: ZNF721 DBD1 (Homo sapiens, UniProt Q8TF20-2 29-461)
# Test: as above
# Settings: protein: ivt; tags: eGFP (N-terminal); dsDNA, one strand shown
# Procedure, shortened: as §1
# ZNF721 DBD1, sequence (Q8TF20 17-449): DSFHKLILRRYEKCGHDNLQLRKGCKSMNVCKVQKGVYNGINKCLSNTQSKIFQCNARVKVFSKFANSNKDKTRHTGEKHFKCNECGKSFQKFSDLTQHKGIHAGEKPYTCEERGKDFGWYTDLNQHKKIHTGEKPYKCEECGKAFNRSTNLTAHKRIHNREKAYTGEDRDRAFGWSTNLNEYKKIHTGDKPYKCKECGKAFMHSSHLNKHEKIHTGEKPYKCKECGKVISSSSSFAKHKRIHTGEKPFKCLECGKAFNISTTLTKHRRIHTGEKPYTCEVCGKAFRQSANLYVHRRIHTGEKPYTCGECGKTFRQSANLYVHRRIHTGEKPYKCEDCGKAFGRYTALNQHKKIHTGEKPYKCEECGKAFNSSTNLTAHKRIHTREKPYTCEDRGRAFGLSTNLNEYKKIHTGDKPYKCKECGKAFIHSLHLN
row,Sequence,binding signal
1,CCCACTCCCC,0.00656 relative 10-mer count
2,CCCCCGCCCC,0.0117 relative 10-mer count
3,CGCCACCCCC,0.00706 relative 10-mer count
4,CAGGGTGGGG,0.00399 relative 10-mer count
5,CCCCCCGTCC,0.00491 relative 10-mer count
6,CTCCCCCCGC,0.00468 relative 10-mer count
7,CCACACACCC,0.00321 relative 10-mer count
8,CCACCCTCCA,0.00587 relative 10-mer count
9,CGCCCCCGCC,0.00523 relative 10-mer count
10,GCGTACCCTA,0.0263 relative 10-mer count
11,ACCCACCCAC,0.00922 relative 10-mer count
12,AAAAAAGAGT,0.00665 relative 10-mer count
13,CCCCCCTACC,0.00569 relative 10-mer count
14,CCCACCCACC,0.0187 relative 10-mer count
15,CACCCCCCTC,0.00633 relative 10-mer count
16,CACCACCCCA,0.00803 relative 10-mer count
17,CCACCGACCC,0.00482 relative 10-mer count
18,ACCCGCCCCA,0.00307 relative 10-mer count
19,CCCGTCCCCC,0.00771 relative 10-mer count
20,CCTCCTCCCC,0.00881 relative 10-mer count

row,Sequence,binding signal
1,AGCGTTTCCA,0.00252 relative 10-mer count
2,CTCCCCTCCC,0.00693 relative 10-mer count
3,CCCCACCCCC,0.0179 relative 10-mer count
4,AAAGCAGTAC,0.0228 relative 10-mer count
5,GGGTGGGGGA,0.00885 relative 10-mer count
6,CCCGACCCCA,0.00399 relative 10-mer count
7,CACCCACACC,0.0061 relative 10-mer count
8,CCTACCCACC,0.00546 relative 10-mer count
9,CCCTACCACC,0.00578 relative 10-mer count
10,CACCACCACC,0.0072 relative 10-mer count
11,GCCCACCCCC,0.00876 relative 10-mer count
12,CCCACCCGCC,0.00794 relative 10-mer count
13,AGAAAAAAAG,0.0217 relative 10-mer count
14,CCCACAACCC,0.00431 relative 10-mer count
15,CACCACACCC,0.00486 relative 10-mer count
16,ACCCCACCCT,0.005 relative 10-mer count
17,CCCCGCCGCC,0.00541 relative 10-mer count
18,ACCCACCGCC,0.00482 relative 10-mer count
19,CCATCCCCAC,0.00537 relative 10-mer count
20,GCACCCCCAC,0.00523 relative 10-mer count
